Source: PubChem (National Center for Advancing Translational Sciences (NCATS))
This is a sample that favours compounds with a hit; in the whole collection about 10% have one here.
GPT2 inhibitor = GPT2 alanine aminotransferase inhibition; Potency, µM (highest dose often 57.7 µM), for the others: top-dose activity change, negative = inhibition, hits mostly inhibitors; actives 0.25% (n = 100,000); AID 1671188; Recombinant GPT2, coupled pyruvate oxidase/HRP Amplex Red fluorescence; also: nearly all actives have a fitted effect of over 60% in size
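Inhibition is scored from Amplex Red fluorescence generated when pyruvate oxidase and HRP act on pyruvate released by GPT2. Reactions contain 10ng/uL enzyme, 250uM a-KG and 2mM L-alanine and run 30 min at room temperature.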
NIH3T3 tox = cytotoxic compounds in NIH 3T3 cells; NIH 3T3 viability, CellTiter-Glo ATP luminescence, 48-72 h; Potency, µM (titrated, usually from 96.7 µM), for inactives: at the top dose activity change, negative = cytotoxicity, most hits filed as inhibitors; actives 4.3% (n = 94,000); also: nearly all actives have a fitted effect of over 55% in size
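ATP-dependent luminescence (CellTiter-Glo) served as the viability signal for NIH 3T3 cells treated with compound for 48 or 72 hr at 37 °C.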
NPR1 antag = blocks ANP-stimulated signaling of human Npr1 receptor | P16066 | HEK293 hNpr1 GloSensor cGMP, ANP-stimulated luminescence | Potency, µM (highest dose often 46.3 µM), without a hit: top-dose activity change, negative = inhibition, actives largely listed as inhibitors | actives 1.6% (n = 76,000); calls by dose curve; also: nearly all actives have a fitted effect of over 60% in size
Target sequence (P16066 whole entry, looked up): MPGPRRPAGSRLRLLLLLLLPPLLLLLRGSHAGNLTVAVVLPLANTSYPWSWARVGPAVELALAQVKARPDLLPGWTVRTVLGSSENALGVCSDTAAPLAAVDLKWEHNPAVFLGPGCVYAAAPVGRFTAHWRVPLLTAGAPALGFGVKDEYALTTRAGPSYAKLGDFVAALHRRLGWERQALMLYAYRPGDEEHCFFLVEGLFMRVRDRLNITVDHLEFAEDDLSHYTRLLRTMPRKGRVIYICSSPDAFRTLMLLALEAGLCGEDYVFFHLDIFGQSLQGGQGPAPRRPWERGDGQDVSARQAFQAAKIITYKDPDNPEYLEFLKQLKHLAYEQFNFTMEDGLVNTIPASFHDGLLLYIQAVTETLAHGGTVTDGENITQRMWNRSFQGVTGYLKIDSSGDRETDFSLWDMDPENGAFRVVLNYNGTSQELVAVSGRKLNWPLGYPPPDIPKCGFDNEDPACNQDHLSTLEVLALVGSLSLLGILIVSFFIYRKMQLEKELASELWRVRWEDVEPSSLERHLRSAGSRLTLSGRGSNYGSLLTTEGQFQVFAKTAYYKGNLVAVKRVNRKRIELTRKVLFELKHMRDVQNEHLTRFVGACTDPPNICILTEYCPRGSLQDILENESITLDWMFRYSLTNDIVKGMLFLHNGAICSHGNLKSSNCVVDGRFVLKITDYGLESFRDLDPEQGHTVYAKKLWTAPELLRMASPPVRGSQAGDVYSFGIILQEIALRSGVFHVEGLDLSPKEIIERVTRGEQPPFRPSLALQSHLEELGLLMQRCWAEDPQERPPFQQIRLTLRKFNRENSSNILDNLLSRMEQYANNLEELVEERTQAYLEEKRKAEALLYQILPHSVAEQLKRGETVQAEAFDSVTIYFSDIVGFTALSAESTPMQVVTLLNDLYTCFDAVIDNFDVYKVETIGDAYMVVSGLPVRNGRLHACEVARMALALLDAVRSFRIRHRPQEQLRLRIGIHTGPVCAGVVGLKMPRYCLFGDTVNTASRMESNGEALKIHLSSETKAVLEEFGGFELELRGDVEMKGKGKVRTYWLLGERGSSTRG
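HEK293 cells stably expressing human Npr1 and cGMP GloSensor pGS-40F, loaded 2 h with 2% GloSensor reagent, given compound 30 min at room temperature. Luminescence read before and 20 min after 0.1 nM hNppA.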
Luciferase inh = inhibitors of firefly (Photinus pyralis) luciferase; Potency, µM (titrated, usually from 115 µM), most hits filed as inhibitors; P08659; AID 1347043; actives 2.5% (n = 76,000); purified P. pyralis luciferase, luminescence, biochemical; also: nearly all actives have a fitted effect of over 65% in size
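Inhibitors were tested against purified firefly luciferase in a biochemical, low-substrate format (both substrates at 10uM) and luminescence measured with a CCD imager.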
HEK cytotox = kills HEK 293 cells; AID 1345083; Potency, µM (series often up to 115 µM), inactives show at the top dose activity change, negative = cytotoxicity, hits mostly inhibitors; actives 6.6% (n = 94,000); HEK 293 viability, ATP luminescence (CellTiter-Glo), 48-72 h; also: nearly all actives have a fitted effect of over 60% in size
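Luminescence from cellular ATP, measured with CellTiter-Glo, indicates HEK 293 viability. Cells plated at 250 cells/well are treated with compound for 48 or 72 hr at 37 degree Celsius before reagent addition.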
Starred values were filed as active, the others as inactive; i = inactive; ? = inconclusive; . = no result given; [ ] = dose if it differs, or a comment. Unless noted, calls follow the shape of the dose curve; as a rule, active = well fitted curve in the direction sought with a large enough effect; inconclusive = small, poorly fitted or top-dose-only effect, or another doubt; inactive = no such curve, though single readings can be large; an effect the other way counts as inactive or inconclusive. % is scaled to controls: 0 for no effect and ±100 for the full control effect; potency is read from the fitted curve at half-maximal effect.

SMILES	GPT2 inhibitor	NIH3T3 tox	NPR1 antag	Luciferase inh	HEK cytotox
COc1cccc(N2C(=O)NC(=NC3CCCCC3)C23CCCN(CC2CCCCC2)C3)c1 (centres undefined)	i	28µM*	.	.	32µM*
O=C(O)C[C@@H]1CCN(C(=O)C2CCCC2)C[C@@H]1CCN1CCN(c2ccccn2)CC1	5%[88.5 µM]	-23%[174 µM]	0%[70.6 µM]	i	-6%[172 µM]
COCCn1cnc2ccc(-c3cccc(C)c3)nc2c1=O	i	?	3%[70.6 µM]	?	-10%[172 µM]
CS(=O)(=O)N(Cc1cccnc1)C1CN(C(=O)c2ccc3[nH]ccc3c2)C1	5%	i	0%	i	-1%
CN1CC(=O)N(c2cccnc2)Cc2c1ncnc2N1CCC(O)CC1	i	i	-16%[70.6 µM]	i	i
NCCCCC(=O)N1CCOc2c(O)cc(-c3csc4ccccc34)cc2C1	-6%	40µM*	-29%	i	32µM*
CN1c2cc(C(=O)Nc3cccc(C#N)c3)ccc2C(=O)N2CCCCCC21 (centres undefined)	i	?	0%	28µM*	?
CCOc1ccc(CC(=O)N2CCCN(C)c3ccccc32)cc1	-4%	?	-8%	i	89µM*
COc1ccccc1-n1c(=O)c(C(=O)NCCCc2ccccc2)nc2cccnc21	5%	-16%	.	.	-7%
COc1ccc(-c2ccc(C(=O)NCc3ccccc3F)cc2)nn1	.	?	.	.	112µM*
CCC(=O)N1CCc2oc(C)c(C(=O)N(C)C)c2C1	i	1%	-2%	i	1%
CCc1ccc(NC(=O)N2C[C@@H](F)C[C@H]2C(=O)N2CCc3ccccc3C2)cc1	i	?	1%	i	-3%
COc1ccc(NC(=O)c2ccc3c(c2)N(C)C2CCCCCN2C3=O)cc1Cl (centres undefined)	i	40µM*	-7%	i	45µM*
CCCN(C)c1nccnc1OC1CCN(C(=O)C(C)C)C1 (centres undefined)	-7%	?	-14%	22µM*	-16%
Cc1cc2cc(-c3c(C)noc3C)nc(-c3cccc([S+](C)(=O)[O-])c3)c2o1	-12%[88.5 µM]	11µM*	-21%[70.6 µM]	i	?
Cc1ccc(C(=O)N(C)CC2CCOC2)cc1 (centres undefined)	i	4%	1%	i	-16%
CC(C)S(=O)(=O)c1ncc(CN(C)Cc2cnn(C)c2)n1CCc1ccccc1	-2%	-19%	-7%	i	-6%
O=C(c1cccc(Cl)c1)N1CCC2(CC1)CCN(Cc1cccs1)c1ccccc1O2	i	?	-5%	i	28µM*
O[C@@H]1CO[C@H]2[C@@H]1OC[C@@H]2n1cc(-c2ccccc2)nn1	-17%[88.5 µM]	-10%[230 µM]	-9%[70.6 µM]	i	?
Fc1ccccc1-c1cc2c(cn1)CN(Cc1ccncc1)CCN2	-6%[88.5 µM]	?	?	71µM*	?
O=C(c1ccccn1)N1CCC(Cc2ccc(COc3ccncc3)cc2)CC1	i	25µM*	.	.	?
O=C(NCc1ccccn1)c1cn2cc(-c3ccccc3)sc2n1	5%	?	.	.	50µM*
COc1ccc(NC(=O)c2cnc3c(c2)N(C(=O)CCc2ccccc2)CCC3)cn1	i	-20%[138 µM]	-2%[70.6 µM]	i	?
COc1cc(CNC(=O)CN2CC3CC(C2)[C@H]2CCCC(=O)N2C3)cc(OC)c1 (some centres undefined)	i	i	5%	i	8%
COc1ccccc1CCn1cnc(-c2ccccc2)c1-c1cn(C)nc1C	-4%	?	-5%	i	79µM*
O=C(NCC(F)(F)F)c1cc(-c2cc(Cl)cc(Cl)c2)c2cccn2n1	-7%	?	.	.	40µM*
Cc1nn(-c2ccccc2)c2c1C(C)N(CC1CN(C(=O)c3ccc(C(F)(F)F)cc3)C1)C2=O (centres undefined)	.	2%	.	.	-29%
O=[S+]1([O-])NCC2(CCCN(Cc3ccc(Cl)cc3)C2)Oc2ncccc21 (centres undefined)	i	?	.	.	89µM*
